In PubChem BioAssay (Tox21):
Unmarked numbers belong to inactive results. Results filed as inconclusive are left out. Where a call stands in place of a potency, no number is given. The source made the active and inactive calls. Unless noted, calls follow the shape of the dose curve; as a rule, active = well fitted curve in the direction sought with a large enough effect in the repeat runs; inconclusive = weak or mixed curves; inactive = no such curve, though single readings can be large; an effect the other way counts as inactive or inconclusive.

Legend:
[1] = biological target: Androgen receptor (Homo sapiens) (UniProt P10275); assay: qHTS assay to identify small molecule antagonists of the androgen receptor (AR) signaling pathway using the MDA cell line in the presence of 0.5 nM R1881 (AID 1259243); also: nearly all actives have a fitted effect of over 50% in size; also: potency is read from the fitted curve at half-maximal effect
In short: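 Luminescence from an AR/GR-responsive MMTV-luciferase construct in MDA-kb2 breast carcinoma cells, read 30 min after ONE-Glo, following 16 hr co-treatment with compounds and 0.5 nM R1881.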

[2] = qHTS assay to identify small molecule phospholipidosis (PLD) inducers (AID 1259344; active = well fitted curve in the direction sought with a large enough effect; an effect the other way counts as inactive or inconclusive)
In short: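 Read-out is LipidTOX Red fluorescence (ex 595/em 615) imaged in HepG2 cells after 24 h compound exposure at 37 C, with Hoechst nuclear counterstain (ex 352/em 461) allowing per-cell normalisation.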

[3] = qHTS assay to identify small molecule HDAC inhibitors (AID 1259364); also: potency is read from the fitted curve at half-maximal effect;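 also: wild-type HCT-116 cells with endogenous class I/II HDAC activity; nearly all actives have a fitted effect of over 45% in size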
In short: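 HCT-116 wt cells, 1,500/well, overnight attach. Compounds (DMSO) 2 h, 37 °C. HDAC-Glo I/II, 30 min RT. Luminescence.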

[4] = qHTS assay to identify small molecule HDAC inhibitors - cell viability counter screen (AID 1259365); also: series mostly up to about 92 µM; nearly all actives have a fitted effect of over 50% in size
In short: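 CellTiter-Glo luminescence (30 min, room temperature) reported viability after a 2 h compound exposure at 37 C. Cells: wild-type HCT-116, 1,500 per well, seeded the night before.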

[5] = qHTS assay to identify small molecule agonists of the sonic hedgehog signaling (Shh) pathway (AID 1259368; calls by dose curve; also: nearly all actives have a fitted effect of over 15% in size; also: potency is read from the fitted curve at half-maximal effect)
In short: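 Following a 24 hr incubation with DMSO-dissolved compounds at 37 C, 5% CO2, Gli1-Luc NIH/3T3-derived cells received luciferase reagent for 30 min at room temperature prior to luminescence measurement.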

[6] = qHTS assay to identify small molecule agonists of the estrogen receptor beta (ER-beta) signaling pathway - cell viability counter screen (AID 1259380); also: nearly all actives have a fitted effect of over 30% in size; also: potency is read from the fitted curve at half-maximal effect
In short: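 Compounds dissolved in DMSO were pin-transferred onto ER-beta-UAS-bla HEK293T cells that had settled 6 hr, and exposure ran 16 hr at 37C. Following the reporter read, CellTiter-Glo luminescence after 30 min at room temperature indicated cytotoxicity.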

[7] = biological target: Androgen receptor (Homo sapiens) (UniProt P10275); assay: qHTS assay to identify small molecule agonists of the androgen receptor (AR) signaling pathway in the presence of an antagonist (AID 1259381; calls by dose curve; also: nearly all actives have a fitted effect of over 15% in size)
In short: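 Plated MDA-kb2 cells (3,000/well) were pre-incubated 5hr, given nilutamide (3.0uM final) or buffer, then dosed with compounds in DMSO at 15 concentrations. Luciferase activity was quantified by luminescence after 16hr at 37C.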

[8] = qHTS assay to identify small molecule agonists of the sonic hedgehog signaling (Shh) pathway - cell viability counter screen (AID 1259366); also: nearly all actives have a fitted effect of over 50% in size; also: potency is read from the fitted curve at half-maximal effect
In short: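 Cytotoxicity counter screen: CellTiter-Fluor reagent added after 23 h compound exposure, then 1 h at 37C and fluorescence read. Cells were 3T3 Gli1-Luc, seeded 2,000 per well and dosed 4 h post-plating.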

[9] = qHTS assay to identify small molecule antagonists of the sonic hedgehog signaling (Shh) pathway - cell viability counter screen (AID 1259367); also: nearly all actives have a fitted effect of over 55% in size; also: potency is read from the fitted curve at half-maximal effect
In short: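 Fluorescence read-out (CellTiter-Fluor, 1 hr at 37C) taken after 23 hr compound treatment of 3T3 Gli1-Luc cells stimulated with conditioned medium. Cells were seeded at 2,000 per well and pre-incubated 4 hr.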

[10] = qHTS assay to identify small molecule antagonists of the sonic hedgehog signaling (Shh) pathway (AID 1259369; calls by dose curve; also: nearly all actives have a fitted effect of over 45% in size; also: potency is read from the fitted curve at half-maximal effect)
In short: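 Read-out is luminescence from a firefly luciferase gene controlled by the Gli1 response element, in 3T3Gli1-Luc cells pre-incubated 4hr then exposed to compounds and conditioned medium for 24hr.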

[11] = biological target: Estrogen receptor (Homo sapiens) (UniProt P03372); assay: qHTS assay to identify small molecule agonists of the estrogen receptor alpha (ER-alpha) signaling pathway in the presence of an antagonist (AID 1259383; calls by dose curve; also: top concentration of the series differs between compounds; nearly all actives have a fitted effect of over 15% in size)
In short: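 Luminescent ERE-luciferase reporter, VM7Luc4E2 cells (endogenous ER-alpha); 10.0nM ICI-182,780 final; 15-point compound titration; 22hr at 37C; ONE-Glo, 30min RT.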

[12] = qHTS assay to identify small molecule agonists or antagonists of the thyroid stimulating hormone receptor (TSHR) signaling pathway - wild type cell line counter screen (AID 1259384; calls by dose curve)
In short: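 Wild-type Hek293 cells, 800/well, 18 h at 37C, then compound with Ro20-1724 for 30 min RT. cAMP by HTRF (cAMP-d2/anti-cAMP cryptate), 1 h RT, fluorescence read. 15 concentrations, triplicates.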

[13] = qHTS assay to identify small molecule agonists of the estrogen receptor alpha (ER-alpha) signaling pathway in the presence of an antagonist - cell viability counter screen (AID 1259386);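 also: cells exposed to compounds for 22 h at 37 °C before the viability read; nearly all actives have a fitted effect of over 30% in size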; also: potency is read from the fitted curve at half-maximal effect
In short: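 Using estrogen-depleted VM7Luc4E2 cells, the 15-concentration compound series was applied together with 10.0nM ICI-182,780 and incubated 22hr at 37C/5% CO2. Cell viability was then scored by CellTiter-Fluor.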

[14] = qHTS assay to identify small molecule agonists of the androgen receptor (AR) signaling pathway in the presence of an antagonist - cell viability counter screen (AID 1259379); also: nearly all actives have a fitted effect of over 25% in size; also: potency is read from the fitted curve at half-maximal effect
In short: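 Each compound was tested at 15 concentrations on MDA-kb2 cells in the presence of 3.0uM nilutamide. Viability was measured by CellTiter-Fluor fluorescence after a 16 hr incubation at 37C in a CO2-free atmosphere.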

[15] = biological target: Estrogen receptor beta (Homo sapiens) (UniProt Q92731); assay: qHTS assay to identify small molecule antagonists of the estrogen receptor beta (ER-beta) signaling pathway (AID 1259378; active = well fitted inhibition curve with a large enough effect in the signal ratio in the repeat runs, not every such curve was filed as active; the % refers to the signal ratio; also: potency is read from the fitted curve at half-maximal effect)
In short: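 ER-beta-UAS-bla HEK293T cells in 2% charcoal-stripped FBS medium treated with compound plus 1nM final 17-beta-estradiol for 16 hr at 37C. Beta-lactamase reporter read by FRET substrate fluorescence after 2 hours at room temperature.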

[16] = qHTS assay to identify small molecule antagonists of the estrogen receptor beta (ER-beta) signaling pathway - cell viability counter screen (AID 1259382); also: nearly all actives have a fitted effect of over 55% in size; also: potency is read from the fitted curve at half-maximal effect
In short: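 CellTiter-Glo ATP luminescence measured after the LiveBLAzer read in the same wells; ER-beta-UAS-bla HEK293T cells, 16 hr compound treatment with 1nM 17-beta-estradiol agonist at 37C, 5% CO2.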

[17] = biological target: Thyrotropin receptor (Homo sapiens) (UniProt P16473); assay: qHTS assay to identify small molecule antagonists of the thyroid stimulating hormone receptor (TSHR) signaling pathway (AID 1259385; calls by dose curve; also: nearly all actives have a fitted effect of over 20% in size)
In short: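 TSHR-HEK293 cells (800/well) plated 18 h, then compounds with Ro20-1724 and TSH at 1.5 ng/mL final, 30 min at room temperature. cAMP quantified by HTRF (cAMP-d2/anti-cAMP-cryptate, 1 h); 15 concentrations in triplicate.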

[18] = biological target: Estrogen receptor (Homo sapiens) (UniProt P03372); assay: qHTS assay to identify small molecule antagonists of the estrogen receptor alpha (ER-alpha) signaling pathway using the BG1 cell line in the presence of 0.1 nM 17-beta-estradiol (AID 1259244); also: nearly all actives have a fitted effect of over 50% in size
In short: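 Luciferase signal from VM7Luc4E2 ERE-reporter cells, co-dosed with test compound and 0.1 nM final 17beta-estradiol for 22 h, read with ONE-Glo.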

[19] = biological target: Estrogen receptor beta (Homo sapiens) (UniProt Q92731); assay: qHTS assay to identify small molecule agonists of the estrogen receptor beta (ER-beta) signaling pathway (AID 1259377; active = well fitted activation curve with a large enough effect in the signal ratio in the repeat runs, not every such curve was filed as active; the % refers to the signal ratio)
In short: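 Ratiometric beta-lactamase FRET read-out came after 2 h substrate loading at room temperature. It followed 16 h compound treatment at 37C of GripTite HEK293T cells carrying a UAS-bla reporter, plated in 2% charcoal-stripped FBS medium.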

[20] = biological target: Progesterone receptor (Homo sapiens) (UniProt P06401); assay: qHTS assay to identify small molecule agonists of the progesterone receptor (PR) signaling pathway (AID 1346784; calls by dose curve; also: nearly all actives have a fitted effect of over 30% in size)
In short: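 Agonist qHTS: compounds pinned onto 3,000 PR-UAS-bla HEK 293T cells per well in charcoal-stripped serum medium, 16hr at 37C, then beta-lactamase activity measured by LiveBLAzer FRET fluorescence after 2 hours at room temperature.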

Chain of Estrogen receptor beta (Homo sapiens) (Q92731 whole entry, looked up): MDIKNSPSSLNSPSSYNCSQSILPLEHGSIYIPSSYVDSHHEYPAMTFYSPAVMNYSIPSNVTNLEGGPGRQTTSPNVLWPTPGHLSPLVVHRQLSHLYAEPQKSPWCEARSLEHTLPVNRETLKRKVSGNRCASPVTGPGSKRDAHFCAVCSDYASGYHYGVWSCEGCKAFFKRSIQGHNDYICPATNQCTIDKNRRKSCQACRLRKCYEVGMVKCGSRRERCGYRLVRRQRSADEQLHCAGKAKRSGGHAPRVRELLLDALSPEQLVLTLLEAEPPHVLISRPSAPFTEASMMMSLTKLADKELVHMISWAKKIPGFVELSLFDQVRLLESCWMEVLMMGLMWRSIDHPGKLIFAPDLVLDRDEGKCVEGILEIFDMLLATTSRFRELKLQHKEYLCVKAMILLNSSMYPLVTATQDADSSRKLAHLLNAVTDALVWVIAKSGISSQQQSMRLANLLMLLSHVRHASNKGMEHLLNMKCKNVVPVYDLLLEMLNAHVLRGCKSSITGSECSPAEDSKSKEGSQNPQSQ
Chain of Estrogen receptor (Homo sapiens) (P03372 whole entry, looked up): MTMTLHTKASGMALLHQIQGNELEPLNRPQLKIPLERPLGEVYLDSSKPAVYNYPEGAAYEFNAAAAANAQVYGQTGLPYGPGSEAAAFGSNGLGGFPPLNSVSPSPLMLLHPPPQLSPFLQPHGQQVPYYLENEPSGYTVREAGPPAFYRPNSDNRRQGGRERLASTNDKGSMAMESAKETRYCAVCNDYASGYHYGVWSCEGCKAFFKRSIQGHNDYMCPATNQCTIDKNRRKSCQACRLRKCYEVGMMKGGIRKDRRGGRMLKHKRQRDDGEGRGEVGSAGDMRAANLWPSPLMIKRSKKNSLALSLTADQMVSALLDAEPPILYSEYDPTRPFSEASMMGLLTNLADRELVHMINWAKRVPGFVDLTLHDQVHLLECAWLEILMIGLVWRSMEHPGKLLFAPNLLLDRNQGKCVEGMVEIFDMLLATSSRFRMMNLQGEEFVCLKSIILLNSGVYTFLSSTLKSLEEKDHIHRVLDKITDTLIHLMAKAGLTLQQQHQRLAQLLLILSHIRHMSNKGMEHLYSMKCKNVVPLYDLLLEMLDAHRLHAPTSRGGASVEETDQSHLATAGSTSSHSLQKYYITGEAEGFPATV
Chain of Thyrotropin receptor (Homo sapiens) (P16473 whole entry, looked up): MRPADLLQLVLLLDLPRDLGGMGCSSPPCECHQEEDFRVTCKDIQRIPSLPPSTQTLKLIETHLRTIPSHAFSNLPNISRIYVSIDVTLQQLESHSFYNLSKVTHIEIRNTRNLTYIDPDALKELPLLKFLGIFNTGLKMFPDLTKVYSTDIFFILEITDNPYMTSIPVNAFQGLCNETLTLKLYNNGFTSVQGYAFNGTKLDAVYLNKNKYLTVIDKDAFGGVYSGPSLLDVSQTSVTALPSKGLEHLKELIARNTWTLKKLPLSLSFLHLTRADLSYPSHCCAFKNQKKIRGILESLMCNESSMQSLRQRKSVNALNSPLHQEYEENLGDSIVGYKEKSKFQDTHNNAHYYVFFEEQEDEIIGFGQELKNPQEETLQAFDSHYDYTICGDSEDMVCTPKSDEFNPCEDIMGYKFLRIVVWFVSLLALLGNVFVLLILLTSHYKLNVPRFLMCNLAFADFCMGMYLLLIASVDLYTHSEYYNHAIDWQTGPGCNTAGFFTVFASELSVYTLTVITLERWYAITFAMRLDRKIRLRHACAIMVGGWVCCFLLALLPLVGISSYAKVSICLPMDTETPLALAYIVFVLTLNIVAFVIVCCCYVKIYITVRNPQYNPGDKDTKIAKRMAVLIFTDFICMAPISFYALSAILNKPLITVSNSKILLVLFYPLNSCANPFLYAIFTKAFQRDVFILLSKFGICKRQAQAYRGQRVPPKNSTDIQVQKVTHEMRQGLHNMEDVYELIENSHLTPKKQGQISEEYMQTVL
Chain of Androgen receptor (Homo sapiens) (P10275 whole entry, looked up): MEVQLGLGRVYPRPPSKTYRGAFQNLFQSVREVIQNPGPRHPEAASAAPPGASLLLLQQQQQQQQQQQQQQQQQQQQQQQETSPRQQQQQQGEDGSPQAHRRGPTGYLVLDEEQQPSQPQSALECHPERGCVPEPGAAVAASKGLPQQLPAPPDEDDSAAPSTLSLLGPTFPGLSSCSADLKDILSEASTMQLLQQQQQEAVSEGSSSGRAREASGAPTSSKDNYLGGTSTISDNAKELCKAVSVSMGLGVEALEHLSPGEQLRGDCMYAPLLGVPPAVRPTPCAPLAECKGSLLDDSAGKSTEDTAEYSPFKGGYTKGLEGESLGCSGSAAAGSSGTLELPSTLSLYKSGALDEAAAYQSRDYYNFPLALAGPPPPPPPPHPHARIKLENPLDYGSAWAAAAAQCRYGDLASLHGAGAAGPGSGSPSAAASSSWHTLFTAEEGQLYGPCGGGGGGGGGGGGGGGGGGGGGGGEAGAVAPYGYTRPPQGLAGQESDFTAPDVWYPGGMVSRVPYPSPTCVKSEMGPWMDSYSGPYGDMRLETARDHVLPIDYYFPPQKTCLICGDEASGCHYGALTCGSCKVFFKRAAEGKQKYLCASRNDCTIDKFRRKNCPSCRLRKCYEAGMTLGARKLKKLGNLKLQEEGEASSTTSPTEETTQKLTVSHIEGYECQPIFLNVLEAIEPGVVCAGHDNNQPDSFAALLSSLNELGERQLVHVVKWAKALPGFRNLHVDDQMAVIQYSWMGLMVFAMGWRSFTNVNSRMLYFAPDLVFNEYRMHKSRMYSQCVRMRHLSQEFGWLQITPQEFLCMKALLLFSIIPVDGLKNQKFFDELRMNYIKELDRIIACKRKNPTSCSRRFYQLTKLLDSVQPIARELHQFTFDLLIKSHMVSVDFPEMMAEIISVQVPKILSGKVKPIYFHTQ
Chain of Progesterone receptor (Homo sapiens) (P06401 whole entry, looked up): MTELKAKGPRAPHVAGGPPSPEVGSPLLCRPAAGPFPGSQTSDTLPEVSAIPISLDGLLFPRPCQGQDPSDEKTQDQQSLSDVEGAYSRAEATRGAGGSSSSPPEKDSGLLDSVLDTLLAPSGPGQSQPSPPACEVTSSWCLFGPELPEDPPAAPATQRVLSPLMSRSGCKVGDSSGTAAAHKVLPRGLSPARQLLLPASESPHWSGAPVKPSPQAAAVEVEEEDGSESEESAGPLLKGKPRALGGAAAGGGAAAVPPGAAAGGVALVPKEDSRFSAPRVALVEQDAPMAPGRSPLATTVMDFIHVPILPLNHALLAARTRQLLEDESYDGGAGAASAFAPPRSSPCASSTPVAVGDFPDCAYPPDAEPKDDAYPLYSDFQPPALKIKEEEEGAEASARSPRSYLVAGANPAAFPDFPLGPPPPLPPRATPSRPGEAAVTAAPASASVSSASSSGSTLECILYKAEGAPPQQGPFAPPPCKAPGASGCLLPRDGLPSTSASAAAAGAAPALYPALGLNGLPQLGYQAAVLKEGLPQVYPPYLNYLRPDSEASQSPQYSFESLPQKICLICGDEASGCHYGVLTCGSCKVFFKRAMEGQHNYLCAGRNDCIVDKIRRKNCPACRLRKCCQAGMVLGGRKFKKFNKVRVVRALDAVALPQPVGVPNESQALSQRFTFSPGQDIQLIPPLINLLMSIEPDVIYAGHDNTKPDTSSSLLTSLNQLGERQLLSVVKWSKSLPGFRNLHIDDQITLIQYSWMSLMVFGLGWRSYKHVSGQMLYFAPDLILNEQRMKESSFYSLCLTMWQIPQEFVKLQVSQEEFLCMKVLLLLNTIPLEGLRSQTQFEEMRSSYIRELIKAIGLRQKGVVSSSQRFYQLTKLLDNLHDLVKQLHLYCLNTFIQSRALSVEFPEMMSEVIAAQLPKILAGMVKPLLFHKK

Structure (SMILES)	Potency [1]	Potency [2]	Potency [3]	Potency [4]	Potency [5]	Potency [6]	Potency [7]	Potency [8]	Potency [9]	Potency [10]	Potency [11]	outcome [12]	Potency [13]	Potency [14]	Potency [15]	Potency [16]	Potency [17]	Potency [18]	Potency [19]	outcome [20]
C[n+]1c2cc(N)ccc2cc2ccc(N)cc21 (tested in a mixture with another compound)	13.3 µM (active)	inactive	inactive	inactive	inactive	11.9 µM (active)	inactive													
N#CSCSc1nc2ccccc2s1	inactive		19.3 µM (active)	inactive	inactive	8.63 µM (active)		10.9 µM (active)	24.3 µM (active)	1.93 µM (active)	inactive	inactive	inactive							
COc1cc(C=C2CCC/C(=C\c3ccc(O)c(OC)c3)C2=O)ccc1O	9.44 µM (active)	inactive	inactive	inactive	26.6 µM (active)	33.5 µM (active)	inactive		23.7 µM (active)		inactive	inactive		26.6 µM (active)						
CCOC(=O)C1=C(C)NC(C)=C(C(=O)OCC)C1c1ccccc1/C=C/C(=O)OC(C)(C)C	23.7 µM (active)	inactive	inactive	inactive	inactive	23.7 µM (active)	inactive		29.8 µM (active)	29.8 µM (active)	inactive	inactive	inactive		inactive	inactive	inactive			
CCCCCCS	inactive		inactive		inactive	inactive			inactive	inactive	inactive	inactive	inactive	inactive	inactive	inactive	inactive	inactive	inactive	inactive
CCC(C)c1cc([N+](=O)[O-])cc([N+](=O)[O-])c1OC(=O)OC(C)C (stereo not drawn)	38.6 µM (active)		inactive	inactive	inactive				68.6 µM (active)	21.7 µM (active)			54.5 µM (active)	61.1 µM (active)		inactive	inactive			
Cc1oc(-c2ccccc2)nc1CCOc1ccc(C[C@H](Nc2ccccc2C(=O)c2ccccc2)C(=O)O)cc1	inactive		inactive		inactive	27.3 µM (active)	inactive		48.6 µM (active)		inactive	inactive	48.6 µM (active)	54.5 µM (active)	27.3 µM (active)	24.3 µM (active)	inactive	inactive		
CCCC(O)C(O)CO (stereo not drawn)	inactive		inactive	inactive	inactive			inactive	inactive	inactive		inactive	inactive	inactive	inactive	inactive	inactive			inactive
